Measurements published in the supplement of paper PMC6555819.

Assays:
Experiment in all cases: PBM binding z-score (relative to random genomic background probes); higher = stronger binding; sequences stand for … in GC…GCGATTGACAGCGTAGAATGAAGG
[1] = system: PPARg:RXRa DBDmut IVT, anti-RXR (DBD mutation: RXRa K156A/R161A, NR concentration 270 nM, RXRa partner concentration 90 nM)
Procedure, shortened: (§1)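 Random background probes are the reference for binding z-scores. These scores derive from regression-normalized fluorescence on custom Agilent 4×180K protein-binding microarrays incubated 1 h with ligand-free nuclear receptor dimers. Binding was detected with antibodies against each partner (one per run).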

[2] = system: PPARg:RXRa IVT, anti-PPARg (NR concentration 270 nM, RXRa partner concentration 90 nM)
Procedure, shortened: as §1

[3] = system: PPARg DBDmut:RXRa IVT, anti-PPARg (DBD mutation: PPARg1 K132A/R137A, NR concentration 270 nM, RXRa partner concentration 90 nM)
Procedure, shortened: as §1

[4] = system: PPARg DBDmut IVT, anti-PPARg (DBD mutation: PPARg1 K132A/R137A, NR concentration 270 nM)
Procedure, shortened: as §1

[5] = system: PPARg homodimer (NR concentration 180 nM)
Procedure, shortened: as §1

[6] = system: PXR:RXRa (NR concentration 270 nM, RXRa partner concentration 90 nM)
Procedure, shortened: as §1

[7] = system: PXR homodimer (NR concentration 270 nM)
Procedure, shortened: as §1

[8] = system: RARa:RXR (NR concentration 270 nM, RXRa partner concentration 90 nM)
Procedure, shortened: as §1

[9] = system: RARa homodimer (NR concentration 270 nM)
Procedure, shortened: as §1

[10] = system: RARb:RXRa (NR concentration 270 nM, RXRa partner concentration 90 nM)
Procedure, shortened: as §1

Sequence	PBM binding z-score [1]	PBM binding z-score [2]	PBM binding z-score [3]	PBM binding z-score [4]	PBM binding z-score [5]	PBM binding z-score [6]	PBM binding z-score [7]	PBM binding z-score [8]	PBM binding z-score [9]	PBM binding z-score [10]
CGTCCAAGGTCAGCAGGTGAGTGAAAGCGACGTG	2.8	3	-0.33	-0.746	3.15	2.41	0.206	3.32	0.593	4.87
CCTACTGGGCCATTCAGAGGTCATTGTTCATATG	4.55	4.17	0.178	-0.495	2.5	4.71	2.33	4.2	0.216	2.97
TAGCCTAGGTCATGCGGGCCAGTATAGTGTCGGC	1.77	2.76	-0.107	-0.0866	0.667	1.37	-0.724	2.44	-0.846	3.66
AGTCAAAGTTCATCAAGGTAACGTAAGATATGCT	0.277	3.34	1.59	1.26	3.05	5.4	9.31	4.3	2.24	4.9
AGTCAAAGGTCAGGACGAGGTAACGTAAAGCACG	3.25	5.65	0.687	0.49	4.08	4.9	0.639	5.78	2.25	–
ATCGAAGGGTCGAAGGTGAGTATACCCACCCGAA	-0.959	1.2	0.357	-0.0817	0.676	1.64	-0.184	2.48	-0.374	2.15
GGAACGAGCGCAAAGTTGATAGCATCTGTCGACG	-0.42	-0.495	-0.634	-1.33	-1.01	-0.773	-0.719	-0.723	-0.818	-0.372
TTTCCAAGGTGAAAGGTCGTTGATGCACGCCTTG	2.51	4.72	0.923	0.85	1.64	4.23	0.161	5.56	-0.0268	–
CGTCCAAGGTCAATGTTAGGTCAGTGAAAGCATT	2.85	3.43	-0.0958	-0.256	3.57	4.77	1.6	5.78	1.18	–
CAAGCTAGGTCAAGAGGTCAAAGTCCGCTTCCCG	4.26	5.5	0.198	-0.534	7.12	6.25	3.16	7.58	3.04	–
ATCGAACGGTCGAGGTGAGTATAGAGAAAGGGAA	-0.731	0.523	0.835	-0.166	0.13	-0.26	-0.544	-0.1	-0.343	1.19
ATTTGTAGGTTATCGGGTCATTCAGTTTGCGCAT	6.74	6.84	2.14	2.88	3.32	4.01	6.61	3.9	2.71	–
TTACCAAGGTGAAAGGTCGTTGAGGCACGCCTTG	2.94	5.16	0.87	2.27	2.82	3.98	0.614	6.03	0.265	–
CGTCCAAGGTCAAGGTCACTGAAAGAGACTCGAA	3.94	5.37	1.81	0.436	3.85	5.68	1.6	6.16	1.64	–
CTCGAAAGGTGGTGCTCAGGTGAGTATACCAAAC	-0.605	0.359	-0.543	-0.314	0.0565	-0.599	-0.22	0.343	-0.47	0.237
CCTACTGGGCCACGAAAGGTGATTGATTCAGTGA	5.14	5.37	-0.117	-0.709	0.352	0.0244	-0.433	0.698	-0.285	0.929
TAGCCTAGGTCATTGGGCTAGTATAGTACGCATC	1.65	3.11	0.176	-0.547	0.811	1.4	-0.602	1.91	-0.44	3.46
